# Rows were chosen to be rich in hits. Some 2.4% of all compounds tested hit in one or more screens of this group.
# FEN1 inhibitor = qHTS Assay for the Inhibitors of Human Flap endonuclease 1 (FEN1); 390,000 compounds, 0.35% hits; Recombinant FEN1 flap cleavage, fluorescence, 15 min; AID 588795, 2011; Potency, µM (titrated, usually from 114 µM), without a hit: top-dose activity change, negative = inhibition, usual class: inhibitors; further: on the % scale 0 is the no-effect control and ±100 the full control effect; nearly all actives have a fitted effect of over 65% in size
#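 Concentration–response screening of FEN1 (10 nM): 15 min compound preincubation at room temperature, reaction started with 50 nM substrate and read at 0 and 15 min. Corrected, normalized data were fitted by a four-parameter Hill equation.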
# Pol eta inh = qHTS for Inhibitors of Polymerase Eta; DNA polymerase eta (Homo sapiens), Q9Y253; recombinant Pol eta, fluorescent DNA replication assay; Potency, µM (titrated, usually from 114 µM), without a hit: top-dose activity change, negative = inhibition, most hits filed as inhibitors; 390,000 compounds, 1.2% hits; further: on the % scale 0 is the no-effect control and ±100 the full control effect
#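 Pol eta at 10 nM preincubated with compounds 15 min at room temperature; reaction started with fluorescent substrate (50 nM final) and read kinetically at 0 and 10 min.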
# Pol beta inh = qHTS Assay for Inhibitors of DNA Polymerase Beta; P06746; Pol beta primer extension/strand displacement, fluorescence kinetic; Potency, µM (series often up to 114 µM), for the others: at the top dose activity change, negative = inhibition, hits mostly inhibitors; 340,000 compounds, 1.3% hits; AID 485314, 2010; further: on the % scale 0 is the no-effect control and ±100 the full control effect
#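 Human Pol beta at 10 nM; strand-displacement substrate 50 nM final. Compound exposure 15 min at room temperature before start, reaction 10 min at room temperature.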
# POLK inh = qHTS for Inhibitors of Polymerase Kappa; DNA polymerase kappa (Homo sapiens), Q9UBT6; purified Pol kappa, fluorescent DNA synthesis assay, 10 min; Potency, µM (top dose mostly 107 µM), without a hit: at the top dose activity, negative = inhibition, hits mostly inhibitors; 400,000 compounds, 0.53% hits; AID 588579, 2011; further: on the % scale 0 is the no-effect control and ±100 the full control effect
# Target sequence (Q9UBT6 whole entry, looked up): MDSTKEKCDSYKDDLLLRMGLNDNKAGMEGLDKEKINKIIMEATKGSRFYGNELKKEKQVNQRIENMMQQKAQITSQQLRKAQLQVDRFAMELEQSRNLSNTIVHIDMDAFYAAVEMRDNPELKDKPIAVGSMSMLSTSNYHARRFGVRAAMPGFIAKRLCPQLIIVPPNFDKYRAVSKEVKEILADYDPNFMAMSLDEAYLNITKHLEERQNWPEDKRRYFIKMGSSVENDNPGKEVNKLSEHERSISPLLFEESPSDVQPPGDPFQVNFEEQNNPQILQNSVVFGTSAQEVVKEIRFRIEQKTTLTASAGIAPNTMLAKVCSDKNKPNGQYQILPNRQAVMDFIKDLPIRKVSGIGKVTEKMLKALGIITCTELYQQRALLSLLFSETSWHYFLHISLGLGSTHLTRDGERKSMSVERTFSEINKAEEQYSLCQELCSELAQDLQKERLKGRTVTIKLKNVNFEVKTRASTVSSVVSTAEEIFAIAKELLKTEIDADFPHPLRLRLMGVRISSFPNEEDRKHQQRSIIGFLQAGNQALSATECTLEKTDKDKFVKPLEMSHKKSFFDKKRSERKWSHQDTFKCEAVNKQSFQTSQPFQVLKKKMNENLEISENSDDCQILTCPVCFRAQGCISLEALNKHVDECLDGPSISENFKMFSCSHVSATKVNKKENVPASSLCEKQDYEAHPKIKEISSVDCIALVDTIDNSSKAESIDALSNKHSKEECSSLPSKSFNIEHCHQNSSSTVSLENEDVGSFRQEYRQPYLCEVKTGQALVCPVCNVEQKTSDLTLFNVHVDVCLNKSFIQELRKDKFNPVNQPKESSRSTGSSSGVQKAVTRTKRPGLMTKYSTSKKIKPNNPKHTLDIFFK
#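 10 nM Pol kappa preincubated 15 min at room temperature with compounds, then reaction started with substrate at 50 nM final. Fluorescence read kinetically at 0 and 10 min; buffer-only wells served as negative control.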
# POLI inh = qHTS for Inhibitors of Polymerase Iota; Pol iota fluorescent replication assay, 10 min; DNA polymerase iota (Homo sapiens), Q9UNA4; 390,000 compounds, 1% hits; Potency, µM (titrated, usually from 115 µM), for inactives: at the highest dose activity, negative = inhibition, actives largely listed as inhibitors
#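 Fluorescent replication assay read twice, at 0 min and 10 min after adding 50 nM (final) substrate. Enzyme (10 nM) and compounds were first incubated 15 min at room temperature; enzyme-free buffer wells were negative controls.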
# WRN inhibitor = qHTS for Inhibitors of WRN Helicase. WRN helicase unwinding, fluorescent forked duplex, kinetic. Potency, µM (highest dose often 114 µM), without a hit: top-dose activity change, negative = inhibition, usual class: inhibitors. 360,000 compounds, 0.46% hits; further: on the % scale 0 is the no-effect control and ±100 the full control effect; nearly all actives have a fitted effect of over 55% in size
#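 Screening of the MLSMR collection measured strand separation of a quenched forked DNA duplex (100 nM) by 20 nM WRN with 2 mM ATP, all final. Compounds were preincubated with enzyme 15 min at room temperature.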
# Active calls of the source: *; u = inconclusive; x = not tested or not shown; [ ] = another dose, or the depositor's remark. The call rests on the fitted dose curve; in most records, active means well fitted curve in the direction sought with a large enough effect; inconclusive means small, poorly fitted or top-dose-only effect, or another doubt; inactive means no such curve, though single readings can be large; an effect the other way counts as inactive or inconclusive. Potency means the concentration at half of the fitted maximal effect.
SMILES,FEN1 inhibitor,Pol eta inh,Pol beta inh,POLK inh,POLI inh,WRN inhibitor
O=C(CSc1nnc(-c2cccc(S(=O)(=O)N3CCCC3)c2)n1-c1ccccc1)Nc1cccc(C(=O)O)c1,-17%,3%,-30%,2%,u,-7%
COc1ccc(NC(=O)Nc2cn(CC(C)C)c(=O)c3ccccc23)c(OC)c1,-10%,-11%,27%,-10%,35%,x
COCCn1nnnc1C(c1cc2cc(OC)c(OC)cc2[nH]c1=O)N1CCN(c2ccc(O)cc2)CC1 (stereo unspecified),-11%,-9%,-3%,-27%,45µM*,u
COc1cc(/C=C(/C#N)C(=O)Nc2ccccc2)ccc1OCc1ccc(C(=O)O)cc1,u,79µM*,-4%,-4%,0%,-14%[11.6 µM]
CCC(C)[C@H](NC(=O)C1CCC(CNC(=O)[C@@H]2CCCN2C(=O)OC(C)(C)C)CC1)C(=O)O (stereo partly specified),-7%,7%,0.22µM*,2%,-1%,0%
CN(CC(=O)Nc1ccccc1C(F)(F)F)C(=O)CCc1nc2sc3c(c2c(=O)[nH]1)CCCC3,-8%,45µM*,u,-9%,u,7%[11.6 µM]
CC1CCCC(C)N1/N=C/c1ccc(O)c(O)c1 (stereo unspecified),4%,u,2.2µM*,40µM*,u,-4%[11.6 µM]
CCOC(=O)c1c(C=O)c(C)n(Cc2ccc(Cl)cc2)c1C,u,-1%,-11%,-10%,3%,0%
CC1(C)CC[C@]2(C(=O)n3ccnc3)CC[C@]3(C)[C@H](C(=O)C=C4[C@@]5(C)C=C(C#N)C(=O)C(C)(C)[C@@H]5CC[C@]43C)[C@@H]2C1,u,3.5µM*,x,-10%,14µM*,u
O=C(O)CSc1nc(-c2ccc(Cl)cc2)nc2c1oc1ccccc12,-16%,u,56µM*,-16%,7%,-14%
C(=C\c1ccnc2ccccc12)/c1ccc(N(Cc2ccccc2)Cc2ccccc2)cc1,-4%,x,x,9%,37%,x
CS(=O)(=O)N1CCC(C(=O)NCc2ccco2)CC1,-1%,u,4%,-7%,50µM*,-3%[11.6 µM]
O=C(CSC1=NC(=O)C(c2ccccc2)C(=O)N1)Nc1ccccc1[N+](=O)[O-] (stereo unspecified),-12%,50µM*,u,u,u,-10%[11.6 µM]
CC1=NN(c2ccccc2)C(=O)/C1=C\C=C\c1ccccc1,u,79µM*,u,-16%,u,-14%[11.6 µM]
CN(C)CCCn1cc(C2=C(c3c[nH]c4ccccc34)C(=O)NC2=O)c2ccccc21,x,x,x,-13%[19.4 µM],x,x
CC(NC(=O)C1CCCN1C(=O)CN)C(=O)O (stereo unspecified),x,x,x,10%[60.1 µM],x,x
Cc1ccc(-c2c(C)n3c4c(=O)n(C)c(=O)n(C)c4nc3n2CCCO)cc1,-11%,-16%,-10%,3%,18%,x
O=c1[nH][nH]c(C(F)(F)F)c1C=Nc1cccc(Cl)c1,7%,-8%,15%,3%,40%,2%
O=C1C=C(O)c2c(O)cccc2C1=O,x,x,16µM*,x,x,x
O=C(CCn1c(=O)oc2ccccc21)NCc1ccc2c(c1)OCO2,10%,-9%,-2%,6%,2%,4%
CCC1(c2ccccc2)NC(=O)NC1=O (stereo unspecified),x,x,x,-5%[12 µM],x,x
O=C1Nc2ccccc2C(=O)C1(Cl)Cc1ccccc1 (stereo unspecified),6%,-18%,25%,-3%,u,45µM*
CC(=O)Nc1cccc(NC(=O)CSc2ccc(-c3sc(-c4ccccc4)nc3C)nn2)c1,2%,-19%,5.6µM*,u,u,x
CCc1ccc2[nH]c(=O)c(C(c3nnnn3CCOC)N3CCN(c4ccc(F)cc4)CC3)cc2c1 (stereo unspecified),-12%,-14%,7%,-7%,-2%,-9%
CC(C)C[C@H](NC(=O)[C@@H](Cc1c[nH]c2ccccc12)NC(=O)[C@H](Cc1ccc(O)cc1)NC(=O)[C@H](CO)NC(=O)[C@H](Cc1c[nH]c2ccccc12)NC(=O)[C@H](Cc1cnc[nH]1)NC(=O)[C@@H]1CCC(=O)N1)C(=O)N[C@@H](CCCN=C(N)N)C(=O)N1CCC[C@H]1C(=O)NCC(N)=O,x,x,x,14%[60.1 µM],x,x
